The whole screen tested about 63,000 compounds, of which about 1,100 (1.7%) were called active. This is one part of a sample in which actives are shown more often than they occur. Potency and affinity values are given separately. A number with no mark means an inactive call. Cut-off read from the data, not from the text of the source: active = cytotoxicity above about 50%; inactive = the rest.

The nature of this experiment: cytotoxicity in HPDE-C7 cells, cell-based, fluorescence, HTS (AID 430).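 Note: cells exposed to compound for 48 hours before viability readout; 0% = vehicle and 100% = reference cytotoxic drug.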 Particulars: HPDE-C7 pancreatic duct cells viability, at 10 µM, hits give high values.
With `CCOC(=O)c1c(N)sn(-c2ccccc2)c1=S`, the cytotoxicity was -2%. For the molecule `Cc1onc(-c2ccccc2Cl)c1C(=O)Oc1cc(N)n(S(=O)(=O)c2ccc(F)cc2)n1`, the cytotoxicity was 32.7%.

On to `CCOc1ccc(-c2cc(C(=O)N3CCN(c4ccccn4)CC3)c3ccccc3n2)cc1`, for which the cytotoxicity was 56.9% (active). The same measure for `N#Cc1nc(-c2ccc(OCc3ccccc3)cc2)oc1NCCN1CCOCC1`: -1%; for `CCNc1ccc(C(=O)OCC)cc1NC(=O)c1cccc(N(C)C)c1`: 54.6% (active).

In the case of `COC(=O)C1=C(C)N(c2ccc(F)c(Cl)c2)C(=O)C1`, the cytotoxicity was -5.3%. The same measure for `O=C1c2ccccc2C(=O)N1CCSc1nnc(-c2ccco2)n1Cc1ccccc1`: 4.3%; for `CCC(CC)C(=O)Nc1cc(=O)n(C)c(=O)n1C`: -10.5%; for `CC1CCCCC1NC(=O)C1CCN(S(=O)(=O)c2ccc3c(c2)CCC(=O)N3)CC1` (centres undefined): -18.5%. With `CCC1Sc2ccccc2N(CC(=O)NCCC(C)C)C1=O` (centres undefined), the cytotoxicity is -14.5%. For the molecule `COC(=O)CCSCC(=O)Nc1cc(C)on1`, the cytotoxicity was -18%. The same measure for `O=C(CSc1ncnc2sc3c(c12)CCCCC3)NCc1ccco1`: -22.5%; for `O=C(Nc1ccc(F)cc1)N1CCN(C/C=C/c2ccccc2)CC1`: 11.6%; for `CCOCCSC1=C(C#N)C(c2cccs2)C(C(C)=O)=C(C)N1` (centres undefined): 4.5%. The same measure for `Cc1cccnc1Nc1nc(-c2ccc(O)cc2O)cs1`: 67.2% (active). For `O=C1N(S(=O)(=O)c2ccccc2F)C(=O)C2(CCCC2)N1S(=O)(=O)c1ccccc1F`, the cytotoxicity is -2.1%. The same measure for `Cn1c(-c2ccc3c(c2)OCO3)cnc1NCc1ccc(Cl)cc1`: 43.1%.

For the molecule `CC1=CC(C)(C)N(C(=O)c2ccc(F)cc2)c2cc3c(cc21)OCO3`, the cytotoxicity was -5.1%. With `COc1cccc(-c2nc(CS(=O)CC(=O)NC3CC3)c(C)o2)c1` (centres undefined) the figure was -3%. With `CSc1nc2nc(C)cc(-c3ccccc3)n2n1` the figure was -10.4%; with `O=C(CN1CCN(c2ccccn2)CC1)Nc1ccc(OCc2ccccc2)cc1`, 3.7%; with `O=C(Nc1ccc(N2CCOCC2)c(Cl)c1)c1c(F)c(F)c(F)c(F)c1F`, 54.5% (active). On to `Cc1cc(C(=O)Nc2nnc(C3CCCCC3)s2)cs1`, for which the cytotoxicity was 6.3%. For the molecule `CC(=O)C1=C(C)NC(SCC(=O)c2ccc(Cl)cc2)=C(C#N)C1c1ccco1` (centres undefined), the cytotoxicity is 57.9% (active).

For `O=C1C(SC(F)(F)C(F)F)=C(C(F)(F)F)OC2C3C=CC(C3)C12` (centres undefined), the cytotoxicity is 3.6%. Turning to `CCC(=O)N=c1sc2c(OC)ccc(OC)c2n1C`, the cytotoxicity is 1.2%. Consider `CCc1c(C)sc(NC(=O)c2cccs2)c1C(=O)OC(C)C`, for which the cytotoxicity was 58.9% (active). The same measure for `COc1cc(-c2cc(OC)c3c(C)oc(C)c3c(=O)c2)ccc1O`: 38%; for `Cc1cc(O)c(-c2n[nH]c3c2C(c2cccc(O)c2)N(Cc2cccnc2)C3=O)cc1Cl` (centres undefined): 8%.

As for `CCOc1c(OC)cccc1C1CC(=O)Nc2cc3c(cc21)OCCO3` (centres undefined), the cytotoxicity was 13.7%. With `CCCCn1c(NC(=O)c2ccc(F)cc2)c(C#N)c2nc3ccccc3nc21` the figure was 73.6% (active); with `CN1CCN(c2ncnc3c2sc2nc(N4CCCC4)c4c(c23)CC(C)(C)OC4)CC1`, -7.2%; with `COc1ccc(C(N)=O)cc1N`, -18.1%. With `O=C(C1CCN(Cc2ccc(F)cc2)CC1)N(CCO)Cc1ccccc1` the figure was 2.8%; with `COc1cc(NS(=O)(=O)c2cc(C)ccc2OC)c(OC)cc1Cl`, -0.5%; with `O=C(Nc1ccc2oc(-c3ccccc3)nc2c1)c1ccc2c(c1)OCCO2`, 13.4%. With `Cc1[nH]c(=O)[nH]c(=O)c1NC(=O)CSc1ncccc1-c1nc2ccccc2[nH]1` the figure was 3%; with `CCOc1ccccc1-c1nn2c(Cc3ccccc3)nnc2s1`, -4.2%.

In the case of `CC(=O)c1c(C)[nH]c(C)c1C(C)=O`, the cytotoxicity is -8.7%. On to `COc1ccc(NC(C)=O)cc1NC(=O)CSc1nnc(-c2cccnc2)n1C`, for which the cytotoxicity is -13.3%. Turning to `CCOc1ccc(C2N(c3cc(Cl)ccc3OC)C(=O)C3CCCN32)cc1OC` (centres undefined), the cytotoxicity is -15.6%. Turning to `Nn1c(Nc2ccccc2)nc2sc3c(c2c1=O)CCC3`, the cytotoxicity is 57.6% (active). The same measure for `Cc1ccc(CS(=O)(=O)Cc2ccc(C(=O)NCc3ccco3)o2)cc1`: -21%; for `CCC(C)Oc1cccc(C(=O)Nc2ccccc2N2CCOCC2)c1` (centres undefined): 1.7%. With `CCSc1nnc(NC(=O)CSc2nnc(Cc3cccn3C)n2-c2ccc(C)cc2)s1` the figure was 39.6%; with `FC(F)Oc1cccc2cccnc12`, -5.8%. With `CCOc1cc(S(=O)(=O)NCC2OCCc3ccccc32)c(OCC)cc1-n1cnnn1` (centres undefined) the figure was 2.3%; with `COc1ccccc1CN(Cc1ccco1)S(=O)(=O)c1ccc(-n2cnnn2)c(OC)c1`, 19.4%; with `c1csc(-c2nnsc2-c2nc3ccccc3[nH]2)c1`, 7.2%.

In the case of `O=C(NC1CCCC1)c1sc(=S)n2c1[nH]c(=O)c1ccccc12`, the cytotoxicity was 79.4% (active).

In the case of `O=C(O)c1oc2ccccc2c1-n1cccc1`, the cytotoxicity is 9.5%. The same measure for `COCCNC(=O)c1c(N)n(/N=C/c2cccs2)c2nc3ccccc3nc12`: 42.8%; for `COc1ccccc1C1c2c(oc3ccc(Cl)cc3c2=O)C(=O)N1c1cc(C)on1` (centres undefined): -14.3%.

Take `Cc1ccccc1-n1nnnc1-c1ccccc1`: the cytotoxicity is -2.5%. `CCOC(=O)C1=C(N)n2c(s/c(=C\c3ccco3)c2=O)=C(C(=O)OC(C)C)C1c1ccco1` (centres undefined): the cytotoxicity was -11.9%.

Take `COC(=O)c1ccc(OCC(O)Cn2nnc3ccccc32)cc1` (centres undefined): the cytotoxicity is 3.4%. The same measure for `COc1ccc(OC)c(C2CC(=O)NC(SC)=C2C#N)c1` (centres undefined): -2.9%; for `Cc1ccc(Nc2nc(C)c(CCC(C)C)c(=O)[nH]2)cc1`: 7.1%. The same measure for `c1ccc(Nc2nc(N3CCOCC3)nc(N3CCOCC3)n2)cc1`: 3.2%. The same measure for `CCc1cc(C(=O)Cc2ccc(F)cc2)c(O)cc1O`: 54.4% (active).

Consider `N#Cc1c(-c2ccco2)nc(SCC(=O)Nc2cccc(Cl)c2)[nH]c1=O`, for which the cytotoxicity is 19%. The same measure for `COc1ccc(-c2nnc3sc(-c4cccs4)nn23)cc1OC`: 20.2%; for `CCOCCCNC(=O)C(NC(=O)c1ccc(=O)[nH]c1)c1ccccc1` (centres undefined): 2.7%.

In the case of `Cc1ccc(S(=O)(=O)Nc2ccc(NC(=O)CN3CCCCC3)cc2)cc1`, the cytotoxicity is -3%.

For the molecule `CCN(CC)c1ccc2cc(-c3nc4ccccc4n3C)c(=O)oc2c1`, the cytotoxicity is 67% (active). The same measure for `CCCNS(=O)(=O)c1ccc(OCC(=O)NCc2ccc3c(c2)OCO3)cc1`: 6.3%; for `CN1CCN(C(=O)c2ccc3ccccc3c2)CC1`: -15.3%; for `CCOC(=O)c1[nH]c2ccc(OCC)cc2c1NC(=O)CN1CCN(c2ccccc2)CC1`: 4.4%. Regarding `C[C@]12CC[C@@H]3c4ccc(O)cc4CC[C@H]3[C@@H]1CC[C@@H]2OC(=O)CCC(=O)O`, the cytotoxicity is 4.5%. Take `c1ccc(-c2cc(N3CCCCC3)ncn2)cc1`: the cytotoxicity is -3.8%.

Consider `Cc1ccc(S(=O)(=O)n2nc(OC(=O)c3c(-c4ccccc4Cl)noc3C)cc2N)cc1`, for which the cytotoxicity was 79.3% (active). With `CC(=O)N1CCN(C2c3cccc4cccc(c34)C2NS(=O)(=O)c2ccccc2)CC1` (centres undefined) the figure was -18.7%; with `Cc1ccc(OCCn2nc3ccccc3n2)c(C)c1`, -1.3%. Turning to `O=C(Nc1c(C(=O)N2CCCCC2)cnn1-c1ccccc1)c1ccco1`, the cytotoxicity is -10.4%. With `O=C(c1cc2ccccc2oc1=O)N1CCSC1c1ccco1` (centres undefined) the figure was 4.9%; with `Cc1nnc(SCC(=O)Nc2cc(C(F)(F)F)ccc2N2CCOCC2)o1`, 12.9%; with `COc1ccc(Cl)cc1NC(=O)Cn1c(=O)n2nc(C)nc2c2ccccc21`, 7.2%. For the molecule `O=C(CSc1ncc(-c2ccc(F)cc2)n1Cc1ccco1)Nc1ccc2c(c1)OCO2`, the cytotoxicity was 72.6% (active). With `CN(C)C=C1C(=O)c2ccccc2C1=O` the figure was 29.6%; with `O=C1Cc2ccccc2N1c1ccccc1`, -6.3%. The same measure for `COc1ccc(Cl)cc1C(=O)N1CCN=C1SC`: -11.2%. With `CSCCC(NC(=O)OC(C)(C)C)C(=O)NC(CC(C)C)C(N)=O` (centres undefined) the figure was -35.4%; with `CCS(=O)(=O)NCCc1csc(-c2ccccc2)n1`, -4.2%. Consider `CCCCCc1cc(O)c2c(C)cc(=O)oc2c1`, for which the cytotoxicity is 50.3% (active). The same measure for `CCOC(=O)c1cccc(NC(=O)CSc2nnc(-c3cccnc3)n2CC)c1`: -5.8%. The same measure for `COc1cnn(-c2ccccc2)c(=O)c1N(C)C`: -1.2%; for `CCCC(=O)n1nc(-c2ccc(OC)cc2)nc1N`: 11.5%. The same measure for `CCCSc1nnc(NC(=O)Nc2ccccc2)s1`: 6.3%. Consider `CC(=O)c1c(C)[nH]c(C(=O)N2CCc3ccccc32)c1C`, for which the cytotoxicity is 1.3%.

For the molecule `O=C(Nc1ccccc1C(F)(F)F)N1CCN(c2ccc3nnc(-c4ccc(F)cc4)n3n2)CC1`, the cytotoxicity is 13.1%. The same measure for `COc1ccc(-n2nnnc2S(=O)(=O)CC(=O)N2CCCCC2)cc1`: 76.4% (active); for `COc1ccccc1N1CC(C(=O)OCC(=O)c2ccc(F)cc2)CC1=O` (centres undefined): -16.4%. The same measure for `CCOC(=O)N1CCN(CC(=O)Nc2c(C(=O)OC)[nH]c3cccc(Cl)c23)CC1`: -17.3%; for `CCn1c2ccccc2c2cc(NC(=O)N3CCOCC3)ccc21`: 6.2%. With `COc1cc2c(cc1OC)CN(C(=O)c1ccccc1C(=O)O)CC2`, the cytotoxicity is -15.6%. The same measure for `COc1ccc(-c2noc(COc3ccc(C)c(C)c3)n2)cc1OC`: 3.4%; for `Nc1nonc1C(=O)NC(c1ccccc1)c1ccccc1`: 3.4%. With `CC(NC(=O)NCC1CCCO1)(C(F)(F)F)C(F)(F)F` (centres undefined), the cytotoxicity is -16%. With `Cc1cc(C(=O)Nc2sc3c(c2C#N)CCCC3)no1` the figure was -1.6%.

The values above are taken from PubChem BioAssay AID430 (Sanford-Burnham Center for Chemical Genomics, 2006).
